# In publication PMC5540273 (PLoS ONE, 2017):
# Key:
# Conditions in all cases: concentration: 1 μM,replicates: in singlicate; n = 1
# [1] = test system: T1, PCTK2
# T1 construct: gene CDK17
# [2] = test system: T2, PCTK3
# T2 construct: gene CDK18
# [3] = test system: PDGFRA
# [4] = test system: PDGFRB
# [5] = test system: PDPK1
# [6] = test system: PFTAIRE2
# [7] = test system: T3, PFTK1
# T3 construct: gene CDK14
# [8] = test system: PHKG1
# [9] = test system: PHKG2
# [10] = test system: PIK3C2B
# 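Note: KINOMEscan kinase panel screen.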
SMILES,%Inh [1] [%],%Inh [2] [%],%Inh [3] [%],%Inh [4] [%],%Inh [5] [%],%Inh [6] [%],%Inh [7] [%],%Inh [8] [%],%Inh [9] [%],%Inh [10] [%]
CS(=O)(=O)Nc1ccc(-c2ccnc3[nH]ccc23)cc1 [GSK993273],0,0,1,61,0,16,16,2,13,0
O=C(Nc1cccc(Oc2ccc3nccn3n2)c1)Nc1cccc(C(F)(F)F)c1,0,8,99.8,100,0,0,1,14,0,12
CS(=O)(=O)c1cccc(CNc2nc(Nc3ccc4c(c3)[C@@H]3C[C@@H]4CNC3=O)ncc2C(F)(F)F)c1,0,0,9,73,0,18,0,0,0,0
N#Cc1cccc(C(=O)NC2CCN(c3ccnc(Nc4ccc(F)cc4)n3)C2)c1 (stereo not drawn) [GSK1379708],0,0,0,23,13,2,11,0,0,0
Nc1nccc(-c2ccc3c(N)n[nH]c3c2)n1 [GSK1034945],0,10,0,17,34,15,10,5,13,0
COC(=O)Nc1nc2cc(Oc3ccc(NC(=O)Nc4cc(C(F)(F)F)ccc4Cl)cc3)ccc2[nH]1.Cl [GW697465],11,26,86,100,0,80,39,1,0,0
Cl.Cl.NC[C@H](CC1CCCCC1)NC(=O)c1ccc(-c2ccnc3[nH]ccc23)s1 [GSK1581428],0,0,80,97.3,18,32,31,36,13,0
c1ccc(Oc2ccc(Nc3ccnc4ccc(-c5ccccn5)cc34)cc2)cc1 [GW407034],0,17,0,34,0,0,15,0,0,4
CN(c1ccc2c(c1)nc(NCc1ccc(F)cc1)n2C)c1ccnc(Nc2ccc(CS(C)(=O)=O)cc2)n1.Cl [GW813244],0,0,99,100,0,14,0,0,0,0
O=C(NCC1CC1)c1ccc(-c2cc(C(=O)NC3CC3)ccc2F)cc1 [GW810445],0,0,0,0,0,0,0,0,0,0
Cn1ccc2ncnc(Oc3ccc(NC(=O)Nc4cncc(C(F)(F)F)c4)c(Cl)c3)c21,0,0,98.2,100,26,0,0,0,9,0
CNC(=O)c1ccccc1Nc1nc(Nc2cccc(CS(C)(=O)=O)c2)ncc1C.O=CO [GSK1520489],0,18,94,99.9,49,0,16,63,49,0
C[C@@H](Oc1cc(-n2cnc3ccc(-c4ccncc4)cc32)sc1C(N)=O)c1ccccc1Cl [GSK483724],0,47,8,54,0,22,26,9,0,88
O=C(Nc1n[nH]c2cc(-c3ccco3)ccc12)C1CC1 [SB-737447],31,28,30,59,0,0,1,0,3,6
O=C(NOCC1CC1)c1cc(Br)c(F)c(F)c1Nc1ccc(I)cc1Cl,0,0,0,13,9,0,0,0,0,0
Cn1ccc2ncnc(Oc3ccc(NC(=O)Nc4ccnc(C(F)(F)F)c4)c(Cl)c3)c21,0,0,97,100,0,5,0,24,8,0
CC(C)c1nc(-c2cccc(NS(=O)(=O)c3ccccc3)c2)c(-c2ccnc(Nc3ccc4c(c3)CN(C)CC4)n2)s1 [GSK1649598],100,100,91.2,100,0,85,78,0,45,20
COC(=O)c1cccc(NC(=O)NC2CCN(c3ccnc(Nc4cc(OC)c(OC)c(OC)c4)n3)C2)c1 (stereo not drawn) [GSK1379767],24,0,6,65,0,0,20,10,2,0
C[C@@H](Oc1cc(-n2cnc3cc(-c4cnn(C)c4)ccc32)sc1C(N)=O)c1ccccc1Cl [GSK580432],0,19,84,99.8,75,7,7,0,47,0
Cc1nnc(-c2ccc3occ(-c4ccc(S(C)=O)cc4)c3n2)o1 (stereo not drawn),2,0,0,0,2,0,0,0,16,0
COc1cccc(OC)c1C(=O)Nc1cccc(-c2nn3ccccc3c2-c2ccnc(Nc3cccc(F)c3)n2)c1 [GSK361065],0,3,0,90.2,4,2,3,1,2,0
Cc1ccn2nc(-c3ccc(F)cc3)c(-c3ccncc3)c2c1.Cl [GW457859],18,7,0,33,0,7,24,0,11,0

SMILES,%Inh [1] [%],%Inh [2] [%],%Inh [3] [%],%Inh [4] [%],%Inh [5] [%],%Inh [6] [%],%Inh [7] [%],%Inh [8] [%],%Inh [9] [%],%Inh [10] [%]
CC(=O)Nc1nc2cnc(Nc3cc(NC(=O)c4cccc(CC(C)(C)C#N)c4)ccc3C)nc2s1,47,29,99,100,39,31,14,19,0,14
CCOC(=O)N1CCC(n2cnc(-c3ccc(F)cc3)c2-c2ccnc(N)n2)CC1 [SB-219952],9,32,14,23,7,25,17,0,0,56
Cc1cccc(-c2nc(Nc3ccncc3)c3sccc3n2)n1 [GW869641],0,0,36,27,7,5,0,0,5,29
Cn1ccc2ncnc(Oc3ccc(NC(=O)Nc4cccc(C(F)(F)F)c4)c(Cl)c3)c21,0,8,98.6,100,0,3,10,0,3,0
CN1CCN(CCNc2nc3cc(Oc4ccc(NC(=O)Nc5cc(C(F)(F)F)ccc5F)cc4)ccc3[nH]2)CC1.Cl.Cl [GW768504],0,0,84,99.6,0,37,18,0,0,14
Cc1ccc(C(=O)Nc2ccc(Oc3ccc4nc(NC(=O)C5CC5)cn4c3)c(F)c2)c(=O)n1-c1ccccc1,2,0,98.2,96.5,0,9,0,26,0,0
C[C@@H](Oc1cc(-n2cnc3cc(-c4ccncc4)ccc32)sc1C(N)=O)c1ccccc1Cl [GSK479719],0,15,67,95.1,40,17,18,0,16,0
CCN1CCN(CCCC(=O)Nc2n[nH]c3nc(-c4ccc(O)cc4)c(Br)cc23)CC1 [SB-731579],40,41,39,99.4,0,11,31,0,2,0
Cc1ccc(CC(=O)N2CCc3cc(-c4cn(C)c5ncnc(N)c45)ccc32)cc1 [GSK2634758],0,0,39,96.4,57,9,17,0,0,40
O=C1NCCc2[nH]c(-c3ccncc3)cc21,0,1,27,17,0,0,0,0,14,21
FC(F)(F)c1cc(Br)cc(Nc2nccc(-c3cnn4ncccc34)n2)c1 [GW810578],21,31,64,98.4,5,0,14,16,0,0
Cc1n[nH]c2cc(Nc3ccnc(Nc4cccc(CN5CCOCC5)c4)n3)ccc12 [GW682569],12,8,75,95.4,0,7,20,0,0,0
O=c1[nH]cc(-c2ccc(O)cc2)c2sc(-c3ccncc3)cc12 [GSK1033723],12,17,0,18,0,11,18,7,22,0
COc1cc(Nc2nccc(N3CCC(NC(=O)c4cccc(C#N)c4)C3)n2)cc(OC)c1OC (stereo not drawn) [GSK1379751],0,0,0,70,0,0,3,0,0,0
CN(c1ccccc1CNc1nc(Nc2ccc3c(c2)CC(=O)N3)ncc1C(F)(F)F)S(C)(=O)=O,49,4,3,83,34,35,8,35,25,0
NC(=O)Nc1sc(-c2ccc(F)cc2)cc1C(N)=O [GW789449],100,0,5,54,13,16,0,1,0,40
Cc1ccc2c(-c3ccnc(Nc4ccc(C(F)(F)F)cc4)n3)cnn2n1 [GW819776],12,0,0,45,0,12,0,18,0,0
Cn1cc(-c2cccc3c(N)c(C(N)=O)nnc23)cn1,2,5,12,10,2,6,0,10,0,0
COc1cc2c(Nc3ccc(NC(=O)c4ccccc4)cc3)ncnc2cc1OCCCN1CCOCC1 [GSK301329],0,28,24,55,0,10,12,0,0,0
O=C(Nc1ccccc1)c1cccc(Oc2ccc3nccn3n2)c1,0,38,66,99.3,0,0,38,15,0,0
CS(=O)c1ccc(-c2coc3ccc(-c4n[nH]c(=O)o4)cc23)cc1 (stereo not drawn),2,0,10,0,0,0,4,0,6,8
CN1CCN(CCCNc2nccc(-c3c(-c4ccc(F)cc4)nn4cc(C(N)=O)ccc34)n2)CC1 [GW622475],20,12,0,63,0,33,11,14,26,8

SMILES,%Inh [1] [%],%Inh [2] [%],%Inh [3] [%],%Inh [4] [%],%Inh [5] [%],%Inh [6] [%],%Inh [7] [%],%Inh [8] [%],%Inh [9] [%],%Inh [10] [%]
COc1cccc(C2=C(Nc3cccc(Cl)c3)C(=O)NC2=O)c1 [SB-341556],0,6,0,17,0,8,0,0,0,0
Cc1cccc2c(-c3ccncc3)c(-c3ccc(F)cc3)nn12.Cl [GW461487],0,0,0,14,0,9,11,0,0,0
Cl.c1ccc(Oc2ccc(Nc3ccnc4cc(-c5ccc(CN6CCNCC6)o5)ccc34)cc2)nc1 [GW567142],0,2,78,98.5,0,25,11,0,0,0
CCn1c(-c2nonc2N)nc2cncc(Br)c21 [SB-738004],14,6,50,18,6,10,25,0,0,0
COc1ccc(Nc2nccc(N3CCC(NC(=O)c4cccc(C#N)c4)C3)n2)cc1 (stereo not drawn) [GSK1379730],0,3,0,4,26,0,0,0,0,0
O=C(Nc1ccc(Oc2ccc3nc(NC(=O)C4CC4)cn3n2)c(F)c1)c1cccn(-c2ccccc2)c1=O,5,5,96.3,100,0,0,0,61,0,0
Cn1ccc2ncnc(Oc3ccc(NC(=O)Nc4cc(C(C)(C)C)on4)c(Cl)c3)c21,8,7,98.9,100,0,9,0,3,9,7
C[C@@H]1CCN(C(=O)N2CCCC2)C[C@@H]1N(C)c1ncnc2[nH]ccc12,0,0,21,19,0,0,0,0,5,0
CC(C)S(=O)(=O)N1CCN(Cc2ccc3c(c2)nc(NC(=O)c2ccsc2)n3C[C@H](O)c2ccccc2)CC1 [GW635815],0,4,0,38,4,19,0,64,43,0
CC(=O)Nc1ccc(-c2cc3ncnc(SCC(=O)O)c3s2)cc1,0,24,64,88,0,4,0,21,3,6
CN(c1cccc(CNc2nc(Nc3ccc4c(c3)CC(=O)N4)ncc2C(F)(F)F)c1)S(C)(=O)=O,2,4,34,72,65,10,17,40,18,0
COc1cccc(CNC(=O)NC2CCN(c3ccnc(Nc4cc(OC)c(OC)c(OC)c4)n3)C2)c1 (stereo not drawn) [GSK1379765],0,0,6,51,4,16,11,15,0,0
COC(=O)c1cccc(NC(=O)NC2CCN(c3ccnc(NCc4ccc(F)cc4)n3)CC2)c1 [GSK1379860],0,33,14,7,5,0,7,0,0,0
C[C@@H]1CNc2c(sc3ccc4nc(-c5ccncc5)ccc4c23)C(=O)N1,6,0,72,56,0,0,0,39,55,0
CCCC(=O)Nc1n[nH]c2ncccc12 [SB-601436],0,0,0,0,0,14,9,0,0,0
COc1cc2ncn(-c3cc(OCC4CCCCC4)c(C(N)=O)s3)c2cc1OC [GSK204559],0,21,2,66,17,34,24,4,18,0
Cn1ccc2ncnc(Oc3ccc(NC(=O)Nc4cccc(C(F)(F)F)c4)c(F)c3)c21,17,1,99.1,100,17,0,0,18,0,0
OCCn1cc(-c2cnc3nnn(Cc4ccc5ncccc5c4)c3n2)cn1,0,0,0,0,0,0,0,5,0,0
CC(C(=O)NC1CCN(c2ccnc(Nc3ccc(F)cc3)n2)C1)c1ccc(Cl)cc1 (stereo not drawn) [GSK1379713],0,12,3,7,0,24,2,0,0,0
Cn1ccc2ncnc(Oc3ccc(NC(=O)Nc4cnn(C(C)(C)C)c4)c(Cl)c3)c21,5,0,99.6,100,5,0,0,0,0,27
COc1cc2nccc(Nc3ccc(Oc4ccccc4)cc3)c2cc1OC.Cl [GI261656],0,0,77,92,0,5,9,0,6,0
CCNCC(Cc1ccccc1)NC(=O)c1cc(Br)c(-c2ccnc3[nH]ccc23)s1.Cl.Cl (stereo not drawn) [GSK1383280],15,0,51,75,0,0,21,27,20,0
